Laboratory results from PubChem BioAssay (NCATS).
Results filed as inconclusive are left out. Calls of active or inactive are those of the source. Calls come from the whole dose curve; as a rule, active = well fitted curve in the direction sought with a large enough effect; inconclusive = small, poorly fitted or top-dose-only effect, or another doubt; inactive = no such curve, though single readings can be large; an effect the other way counts as inactive or inconclusive.

Legend:
[1] = tested on: KB-3-1; assay: Cytotoxic Profiling of Annotated Libraries Using Quantitative High-Throughput Screening (AID 1296008); conditions: Five cell lines viability, CellTiter-Glo ATP luminescence, 48-72 h; max response: active compounds read low; note: nearly all actives have a fitted effect of over 60% in size
Method in brief: (§1)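 Compounds were pin-transferred onto cells and incubated 48 or 72 hr at 37 degree Celsius, 95% humidity. CellTiter-Glo was added, plates sat 10 min at room temperature, then ATP-coupled luminescence was imaged as the viability read-out.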

[2] = tested on: NIH3T3; assay: as above; conditions: Five cell lines viability, CellTiter-Glo ATP luminescence, 48-72 h; max response: active compounds read low
Method in brief: as §1

[3] = tested on: C33A; assay: Primary qHTS to identify gynecologic anti-cancer compounds using libraries of approved drugs and bioactive compounds (AID 1345084); conditions: Gynecologic cancer cell panel viability, ATPlite luminescence, 48 h; series mostly up to 57.5 µM; note: nearly all actives have a fitted effect of over 55% in size
Method in brief: (§2)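 Cells, 1,000 per well, plated 16 h, then exposed 48 h at 37 C to compounds. Viability by ATPlite luminescence after 15 min at room temperature.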

[4] = tested on: CAOV3; assay: as above; conditions: Gynecologic cancer cell panel viability, ATPlite luminescence, 48 h; series mostly up to 57.5 µM
Method in brief: as §2

[5] = tested on: CASKI; assay: as above; conditions: Gynecologic cancer cell panel viability, ATPlite luminescence, 48 h; series mostly up to 57.5 µM
Method in brief: as §2

[6] = tested on: Es-2; assay: as above; conditions: Gynecologic cancer cell panel viability, ATPlite luminescence, 48 h; series mostly up to 57.5 µM
Method in brief: as §2

[7] = tested on: HeLa; assay: as above; conditions: Gynecologic cancer cell panel viability, ATPlite luminescence, 48 h; series mostly up to 57.5 µM
Method in brief: as §2

[8] = tested on: Hek293T; assay: as above; conditions: Gynecologic cancer cell panel viability, ATPlite luminescence, 48 h, control line for the selectivity index; series mostly up to 57.5 µM
Method in brief: as §2

[9] = tested on: JEG-3; assay: as above; conditions: Gynecologic cancer cell panel viability, ATPlite luminescence, 48 h; series mostly up to 57.5 µM
Method in brief: as §2

[10] = tested on: OV90; assay: as above; conditions: Gynecologic cancer cell panel viability, ATPlite luminescence, 48 h; series mostly up to 57.5 µM
Method in brief: as §2
% is set by controls: 0 for no effect and ±100 for the full control effect.

CC(C)C[C@H](CC(=O)NO)C(=O)N[C@@H](Cc1ccc2ccccc2c1)C(=O)N[C@@H](C)C(=O)NCCN
inactive: max response [1] 7.03% | max response [2] -2.62% | Potency [3] | Potency [4] | Potency [5] | Potency [6] | Potency [7] | Potency [8] | Potency [9] | Potency [10]

CC1(C)CC[C@]2(C(=O)O[C@@H]3O[C@H](CO)[C@@H](O)[C@H](O)[C@H]3O)CC[C@]3(C)C(=CCC4[C@@]5(C)C[C@@H](O)[C@H](O)[C@](C)(C=O)C5CC[C@]43C)[C@@H]2[C@@H]1O (some centres undefined)
inactive: outcome [1] | max response [2] 0.296% | Potency [3] | Potency [4] | Potency [5] | Potency [6] | Potency [7] | Potency [8] | Potency [9] | Potency [10]

CC(=O)O[C@H]1C[C@@]2(C)[C@@H](CC[C@H]3[C@@]4(C)C=CC(=O)[C@@H](C)[C@@H]4[C@H](O)C(=O)[C@@]32C)/C1=C(/CCC=C(C)C)C(=O)O
inactive: max response [1] 4.45% | max response [2] -3.01% | Potency [3] | Potency [4] | Potency [5] | Potency [6] | Potency [7] | Potency [8] | Potency [9] | Potency [10]

Nc1ncnc2c([C@@H]3N[C@H](CO)[C@@H](O)[C@H]3O)c[nH]c12
inactive: max response [1] 5.62% | max response [2] -4.07% | Potency [3] | Potency [4] | Potency [5] | Potency [6] | Potency [7] | Potency [8] | Potency [9] | Potency [10]

C[C@@H]1C(=O)O[C@H]2[C@@H](O)C34[C@H]5C[C@@H](C(C)(C)C)C36[C@@H](OC(=O)[C@@H]6O)O[C@@]4(C(=O)O5)[C@@]12O (some centres undefined)
inactive: max response [1] -6.44% | max response [2] -0.498% | Potency [3] | Potency [4] | Potency [5] | Potency [6] | Potency [7] | Potency [8] | Potency [9] | Potency [10]

COC(=O)N(C)c1c(N)nc(-c2nn(Cc3ccccc3F)c3ncccc23)nc1N
inactive: max response [1] 0.515% | max response [2] 0.88% | Potency [3] | Potency [4] | Potency [5] | Potency [6] | Potency [7] | Potency [8] | Potency [9] | Potency [10]

C=C1CC23CC1CCC2C12OC(=O)C(C)(CCC1O)C2C3C(=O)O (centres undefined)
inactive: outcome [1] | max response [2] 3.76% | Potency [3] | Potency [4] | Potency [5] | Potency [6] | Potency [7] | Potency [8] | Potency [9] | Potency [10]

N[C@@]1(C(=O)O)CC[C@H]2[C@H](C(=O)O)[C@H]21
inactive: max response [1] 2.99% | max response [2] 4.48% | Potency [3] | Potency [4] | Potency [5] | Potency [6] | Potency [7] | Potency [8] | Potency [9] | Potency [10]

CC#CC(=O)N1CCC[C@H]1c1nc(-c2ccc(C(=O)Nc3ccccn3)cc2)c2c(N)nccn12
inactive: outcome [1] | max response [2] -4.42% | Potency [3] | Potency [4] | Potency [5] | Potency [6] | Potency [7] | Potency [8] | Potency [9] | Potency [10]

CC1(C)CC2C=C(C(=O)O)C3COC(=O)C(O)(CO)C23C1 (centres undefined)
inactive: outcome [1] | max response [2] -0.118% | Potency [3] | Potency [4] | Potency [5] | Potency [6] | Potency [7] | Potency [8] | Potency [9] | Potency [10]

Cc1oc2ccccc2c1CNC(=O)NCc1cccs1
inactive: max response [1] -11.8% | max response [2] -4.16% | Potency [3] | Potency [4] | Potency [5] | Potency [6] | Potency [7] | Potency [8] | Potency [9] | Potency [10]

O=C(O)c1ccc(CN2CCC(CN[C@@H]3C[C@H]3c3ccccc3)CC2)cc1
inactive: max response [1] 6.54% | max response [2] -26% | Potency [3] | Potency [4] | Potency [5] | Potency [6] | Potency [7] | Potency [8] | Potency [10]

COc1cc(N)c(Cl)cc1C(=O)NC[C@@H]1CCN2CCC[C@@H]12
inactive: max response [1] -4.24% | max response [2] -6% | Potency [3] | Potency [4] | Potency [5] | Potency [6] | Potency [7] | Potency [8] | Potency [9] | Potency [10]

C[C@@H]1O[C@@H](O[C@H]2[C@H](O[C@H]3[C@H](O[C@H]4CC[C@@]5(C)C(CC[C@]6(C)C5CC=C5[C@@H]7CC(C)(C)C[C@@H](O)[C@]7(C)CC[C@]56C)[C@@]4(C)CO)O[C@H](C(=O)O)[C@@H](O)[C@@H]3O)OC[C@H](O)[C@@H]2O)[C@H](O)[C@H](O)[C@H]1O (some centres undefined)
inactive: max response [1] -1.37% | max response [2] -4.51% | activity change, negative = cytotoxicity [3] -0.169% [at 11.6 µM] | activity change, negative = cytotoxicity [4] 0% [at 11.6 µM] | activity change, negative = cytotoxicity [5] -2.47% [at 11.6 µM] | activity change, negative = cytotoxicity [6] 1.77% [at 11.6 µM] | activity change, negative = cytotoxicity [7] 0% [at 11.6 µM] | activity change, negative = cytotoxicity [8] -7.13% [at 11.6 µM] | activity change, negative = cytotoxicity [9] -0.873% [at 11.6 µM] | activity change, negative = cytotoxicity [10] -3.06% [at 11.6 µM]

COC1CC(O[C@H]2CC[C@@]3(C)C(=CC[C@]4(O)C3[C@H](OC(C)=O)[C@@H](OC(=O)c3ccccc3)[C@]3(C)[C@@H](C(C)=O)CC[C@@]34O)C2)OC(C)C1OC1CC(OC)C(OC2CC(OC)C(OC3OC(C)C(OC4OC(CO)C(O)C(O)C4O)C(OC)C3O)C(C)O2)C(C)O1 (some centres undefined)
inactive: max response [1] 0.0608% | max response [2] -0.853% | activity change, negative = cytotoxicity [3] -6.27% [at 6.55 µM] | activity change, negative = cytotoxicity [4] -1.71% [at 6.55 µM] | activity change, negative = cytotoxicity [5] -17.5% [at 6.55 µM] | activity change, negative = cytotoxicity [6] 3.59% [at 6.55 µM] | activity change, negative = cytotoxicity [7] -1.12% [at 6.55 µM] | activity change, negative = cytotoxicity [8] -1.35% [at 6.55 µM] | activity change, negative = cytotoxicity [9] -8.02% [at 6.55 µM] | activity change, negative = cytotoxicity [10] 7.55% [at 6.55 µM]
